PubChem BioAssay (Tox21)
Results filed as inconclusive are left out. Active and inactive are the calls of the source. Unless noted, calls follow the shape of the dose curve; as a rule, active = well fitted curve in the direction sought with a large enough effect in the repeat runs; inconclusive = weak or mixed curves; inactive = no such curve, though single readings can be large; an effect the other way counts as inactive or inconclusive.

Columns and labels:
[1] = qHTS assay for small molecule agonists of the p53 signaling pathway (AID 651631; calls by dose curve; also: nearly all actives have a fitted effect of over 15% in size)
Summary of the method: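 We treat p53RE-bla HCT-116 cells with compounds for 16 h at 37 °C, add LiveBLAzer B/G FRET substrate for 2 h at room temperature, and measure fluorescence intensity.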

[2] = qHTS assay for small molecules that induce genotoxicity in human embryonic kidney cells expressing luciferase-tagged ATAD5 (AID 651632); also: nearly all actives have a fitted effect of over 15% in size
Summary of the method: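 Luminescent reporter readout, HEK293T ATAD5-luc line: 16 hr drug exposure (37C, 5% CO2) followed by Amplite, 30 min RT.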

[3] = qHTS assay for small molecule agonists of the p53 signaling pathway - cell viability (AID 651633; calls by dose curve;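 also: p53RE-bla HCT reporter cells with a stable beta-lactamase p53 reporter; nearly all actives have a fitted effect of over 30% in size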)
Summary of the method: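 Viability counter-read: CellTiter-Glo luminescence (30 min, room temperature) in the same p53RE-bla plates. These plates had been exposed to compounds for 16 h at 37 C.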

[4] = qHTS assay for small molecules that induce genotoxicity in human embryonic kidney cells expressing luciferase-tagged ATAD5 - cell viability (AID 651634; calls by dose curve; also: nearly all actives have a fitted effect of over 25% in size)
Summary of the method: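 Viability read: CellTiter-Fluor fluorescence, 30 min at 37C. Cells: HEK293T, luciferase-tagged ATAD5. Exposure: 15.5 hr, 37C, 5% CO2, compound or DMSO vehicle.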

[5] = qHTS assay for small molecule disruptors of the mitochondrial membrane potential - cell viability (AID 720634; calls by dose curve;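 also: human HepG2 liver cancer cells; nearly all actives have a fitted effect of over 20% in size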)
Summary of the method: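 HepG2, 1 hr compound, 37 C. ATP luminescence via CellTiter-Glo, 30 min RT, same well as m-MPI.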

[6] = qHTS assay for small molecule disruptors of the mitochondrial membrane potential (AID 720635)
Summary of the method: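 Mitochondrial membrane potential tracked with Mito-MPS dye, red aggregates (ex 540/em 590 nm) against green monomers (ex 490/em 535 nm). Compound treatment 1 hr at 37C, dye 30 min in HepG2.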

[7] = qHTS assay to test for compound auto fluorescence at 590 nm (red) in HepG2 cells (AID 720674)
Summary of the method: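 1 hr compound incubation on HepG2 cells, 37 C, 5% CO2; plate read ex 540 nm / em 590 nm; intensities reported as Rose Bengal sodium equivalents.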

[8] = qHTS assay to test for compound auto fluorescence at 460 nm (blue) in HEK293 cells (AID 720678)
Summary of the method: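 Triamterene serves as the blue fluorophore standard. Compound signal at 405/460 nm is read in HEK293 wells (2,000 cells, 10% dialyzed FBS) after overnight treatment at 37C.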

[9] = qHTS assay to test for compound auto fluorescence at 590 nm (red) in HEK293 cells (AID 720679)
Summary of the method: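 We plated HEK293 cells in 10% dialyzed FBS medium, let them adhere for 4-5 hr, then added 23 nL compound. Overnight at 37C and 5% CO2 preceded fluorescence measurement at 540/590nm.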

[10] = qHTS assay to test for compound auto fluorescence at 535 nm (green) in HEK293 cells (AID 720680)
[11] = qHTS assay to test for compound auto fluorescence at 460 nm (blue) in HEK293 cell free culture (AID 720681)
Summary of the method: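 Blue fluorescence (Ex 405/Em 460 nm, triamterene-equivalent) was read immediately after pin transfer of compound or DMSO into medium (DMEM, 10% FBS) without cells.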

[12] = qHTS assay to test for compound auto fluorescence at 535 nm (green) in HEK293 cell free culture (AID 720682)
Summary of the method: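 Green-channel intensity (Ex/Em 485/535 nm) was recorded from compound-treated wells containing only DMEM with 10% FBS. Fluorescein provided the equivalency standard.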

[13] = qHTS assay to test for compound auto fluorescence at 590 nm (red) in HepG2 cell free culture (AID 720684)
Summary of the method: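 Plate contents were MEM with 10% FBS plus test compound or DMSO, no cells. Fluorescence was recorded with 540 nm excitation and 590 nm emission.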

[14] = qHTS assay to test for compound auto fluorescence at 460 nm (blue) in HepG2 cell free culture (AID 720685)
Summary of the method: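 Compound (23 nL) or DMSO pinned into cell-free MEM with 10% FBS; blue fluorescence read at 405/460 nm excitation/emission, expressed as auto-fluorescence equivalency to triamterene.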

[15] = qHTS assay to test for compound auto fluorescence at 535 nm (green) in HepG2 cell free culture (AID 720686)
[16] = qHTS assay to test for compound auto fluorescence at 460 nm (blue) in HepG2 cells (AID 720687)
Summary of the method: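 Blue-channel autofluorescence (Ex/Em 405/460 nm, triamterene-equivalent) was measured after 1 hr compound exposure at 37 C, 5% CO2. Cells were HepG2, plated overnight at 37 C in MEM plus 10% FBS.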

[17] = biological target: Glucocorticoid receptor (Homo sapiens) (UniProt P04150); assay: qHTS assay to identify small molecule agonists of the glucocorticoid receptor (GR) signaling pathway (AID 720691; active = well fitted activation curve with a large enough effect in the signal ratio in the repeat runs, not every such curve was filed as active; the % refers to the signal ratio); details: GR-bla HeLa, beta-lactamase reporter ratio, 18 h; activation: at 62.4 µM (top of the series)
Summary of the method: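 qHTS in GR-bla HeLa cells: 4 h settling at 37 C/5% CO2, 18 h compound incubation at 37 C, 2 h LiveBLAzer B/G FRET substrate at room temperature, fluorescence intensity measured.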

[18] = biological target: Glucocorticoid receptor (Homo sapiens) (UniProt P04150); assay: qHTS assay to identify small molecule antagonists of the glucocorticoid receptor (GR) signaling pathway (AID 720692; active = well fitted inhibition curve with a large enough effect in the signal ratio in the repeat runs, not every such curve was filed as active; the % refers to the signal ratio)
Summary of the method: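 Inhibition of glucocorticoid signalling is measured in HeLa cells with a GRE-controlled beta-lactamase reporter; cells are co-treated with compound and 5 nM dexamethasone (final) for 18 h before FRET substrate readout.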

[19] = qHTS assay to test for compound auto fluorescence at 590 nm (red) in HEK293 cell free culture (AID 720683)
Summary of the method: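 Red-channel autofluorescence of compounds in culture medium (DMEM, 10% FBS), no cells, measured at 540/590 nm. Rose Bengal sodium is the reference fluorophore for equivalence.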

[20] = qHTS assay to test for compound auto fluorescence at 535 nm (green) in HepG2 cells (AID 720675)

Measured: Potency

Chain of Glucocorticoid receptor (Homo sapiens) (P04150 whole entry, looked up): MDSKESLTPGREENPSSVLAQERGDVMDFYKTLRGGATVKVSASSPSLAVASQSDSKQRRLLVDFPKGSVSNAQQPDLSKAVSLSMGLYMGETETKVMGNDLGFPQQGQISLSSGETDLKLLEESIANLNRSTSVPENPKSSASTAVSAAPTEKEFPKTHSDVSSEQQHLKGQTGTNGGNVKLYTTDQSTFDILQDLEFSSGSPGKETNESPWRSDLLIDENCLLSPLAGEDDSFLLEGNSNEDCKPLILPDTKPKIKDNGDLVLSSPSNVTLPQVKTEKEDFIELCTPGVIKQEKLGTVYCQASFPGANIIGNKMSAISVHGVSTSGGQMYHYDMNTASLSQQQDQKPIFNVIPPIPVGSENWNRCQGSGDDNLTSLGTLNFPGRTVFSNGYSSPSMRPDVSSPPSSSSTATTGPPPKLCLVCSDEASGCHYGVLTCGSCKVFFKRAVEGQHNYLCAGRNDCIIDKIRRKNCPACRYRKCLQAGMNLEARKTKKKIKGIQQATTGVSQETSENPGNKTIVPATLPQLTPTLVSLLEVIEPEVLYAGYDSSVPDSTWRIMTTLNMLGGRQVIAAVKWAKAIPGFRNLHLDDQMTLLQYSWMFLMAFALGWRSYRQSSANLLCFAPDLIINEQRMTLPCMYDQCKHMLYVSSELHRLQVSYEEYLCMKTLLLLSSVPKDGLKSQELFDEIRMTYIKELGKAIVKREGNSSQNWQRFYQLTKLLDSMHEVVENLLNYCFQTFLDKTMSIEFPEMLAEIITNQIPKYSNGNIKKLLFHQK

CCc1ncnc2cc(OC)c(OC)cc12
inactive: [1] | [2] | [3] | [4] | [5] | [6] | [7] | [8] | [9] | [10] | [11] | [12] | [13] | [14] | [15] | [16] | [17] | [18]

CN(C)CCc1c[nH]c2ccc(Cn3cncn3)cc12
inactive: [1] | [2] | [3] | [4] | [5] | [6] | [7] | [8] | [9] | [10] | [11] | [12] | [19] | [13] | [14] | [15] | [16]

CC(=O)NC[C@H]1CN(c2ccc(N3CCOCC3)c(F)c2)C(=O)O1
inactive: [1] | [2] | [3] | [4] | [5] | [6] | [7] | [20] | [9] | [10] | [11] | [12] | [13] | [14] | [15] | [17] | [18]

Cc1ccc(C(C)(C)c2ccc(C)cc2)cc1
inactive: [1] | [2] | [3] | [4] | [5] | [6] | [7] | [20] | [9] | [10] | [11] | [12] | [19] | [13] | [14] | [15] | [17] | [18]

C=CC1=C(C(=O)O)N2C(=O)[C@@H](NC(=O)/C(=N/OCC(=O)O)c3csc(N)n3)[C@H]2SC1 (stereo in doubt)
inactive: [1] | [2] | [3] | [4] | [5] | [7] | [20] | [8] | [9] | [10] | [11] | [12] | [19] | [13] | [14] | [15] | [16]

CC1=C(/C=C/C(C)=C/C=C/C(C)=C/C=C/C=C(C)/C=C/C=C(C)/C=C/C2=C(C)CCCC2(C)C)C(C)(C)CCC1
inactive: [1] | [2] | [3] | [4] | [5] | [6] | [7] | [8] | [9] | [10] | [11] | [12] | [19] | [13] | [14] | [15] | [16] | [17] | [18]
